The source of these data is PubChem BioAssay AID504411 (The Scripps Research Institute Molecular Screening Center, 2011).

The campaign covered roughly 340,000 compounds. About 200 (0.059%) were called active. This is one part of a sample in which actives are shown more often than they occur. Unmarked numbers belong to inactive results. Rule as the data show it: active = inhibition above about 34%; inactive = the rest.

Sequence of Diacylglycerol lipase-beta (Homo sapiens) (Q8NCG7 whole entry, looked up): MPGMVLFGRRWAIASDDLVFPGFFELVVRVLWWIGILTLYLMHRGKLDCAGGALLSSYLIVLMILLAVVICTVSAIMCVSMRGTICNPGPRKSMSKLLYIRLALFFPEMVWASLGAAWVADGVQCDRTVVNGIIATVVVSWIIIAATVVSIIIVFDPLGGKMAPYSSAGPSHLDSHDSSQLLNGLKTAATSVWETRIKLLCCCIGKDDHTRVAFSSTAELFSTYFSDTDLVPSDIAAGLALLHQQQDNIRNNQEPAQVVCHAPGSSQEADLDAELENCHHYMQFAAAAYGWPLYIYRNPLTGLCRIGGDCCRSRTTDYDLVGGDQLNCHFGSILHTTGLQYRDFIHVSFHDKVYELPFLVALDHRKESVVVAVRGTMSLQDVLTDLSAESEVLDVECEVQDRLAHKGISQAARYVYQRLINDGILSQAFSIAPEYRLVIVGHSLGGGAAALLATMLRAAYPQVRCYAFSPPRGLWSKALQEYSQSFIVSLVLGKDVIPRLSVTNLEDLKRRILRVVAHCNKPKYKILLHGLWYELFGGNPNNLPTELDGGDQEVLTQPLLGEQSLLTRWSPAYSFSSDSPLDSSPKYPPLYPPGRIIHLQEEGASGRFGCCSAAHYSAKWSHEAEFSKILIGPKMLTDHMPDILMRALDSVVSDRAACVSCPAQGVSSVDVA

The experiment concerns the target Diacylglycerol lipase-beta (Homo sapiens) (UniProt Q8NCG7). The experiment in a line: DAGLB lipase inhibitors, primary screen, biochemical, fluorescence, HTS (AID 504411).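 Also: 0% = enzyme with vehicle and 100% = wells lacking enzyme.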 As to conditions: HEK293T DAGLB membrane lysate, EnzChek fluorogenic substrate; at 5.17 µM; stronger effect = higher value.
Broadly, the inhibition is the change of the read-out against control, counted positive when it falls. For `Cc1cccc(Nc2nc3c(S(=O)(=O)c4ccccc4)nnn3c3ccccc23)c1C`, the inhibition was 0.26%.

On to `CN(C(=O)CN1C(=O)CCSc2ccc(S(=O)(=O)N3CCCC3)cc21)c1ccccc1`, for which the inhibition is 3.08%.

On to `O=C1CCCN1CCCNC(=S)Nc1ccc(F)c(Cl)c1`, for which the inhibition was 0.01%.

Turning to `c1ccc2c(c1)OCCOCCOCCO2`, the inhibition is 0.06%.

For the compound `O=C(Nc1nnc(CCN2CCCCC2)s1)c1cccc(Cl)c1`, the inhibition was 0.09%.

On to `O=C1COc2ccc(C(=O)COC(=O)c3ccccc3Cl)cc2N1`, for which the inhibition was -2.51%.

With `CCCC(O)(c1ccccc1)C(c1ccccc1)c1ccccn1` (stereo unspecified), the inhibition is -1.16%.

As to `CCCNC(=O)CCn1cc(-c2ccc(OC)cc2)nc1CCN`, the inhibition is -2.88%.

Take `O=C(Cc1ccc(Cl)cc1)NCc1nc(-c2ccccc2)no1`: the inhibition was -5.92%.

As for `CC(C)c1ccc2c(c1)c(SC(C)(C)C)c(CC(C)(C)C(=O)O)n2Cc1ccc(Cl)cc1`, the inhibition was 1.23%.

For `CCOC(=O)CN(C(=O)COc1nc(-c2ccccc2)cc(C)c1C#N)c1ccc(F)cc1`, the inhibition was -4.62%.

Regarding `O=C(CCNC(=O)c1ccc([N+](=O)[O-])cc1)NC1CCCCC1`, the inhibition was 0.66%.

As for `O=S1(=O)CCO[C@H]2Cc3ccccc3[C@H]2N1Cc1ccccc1`, the inhibition is -1.47%.

With `COC(=O)CC1=NN(c2nc(C)cc(C)n2)C(=O)C1`, the inhibition is -2.2%.

Turning to `COc1ccc(OC)c(NC(=O)CN(C)CCOc2ccc(Br)cc2)c1`, the inhibition is -4.02%.

In the case of `Nc1ccc(OCC(O)C[n+]2ccc(CCS(=O)(=O)[O-])cc2)cc1` (stereo unspecified), the inhibition is 0.26%.

As to `CCOC(=O)c1cnc2ccc(F)cc2c1Nc1ccc2c(c1)OCCO2`, the inhibition was -13.6%.

As for `Cc1ccccc1C(=O)N1CCC(C(=O)Oc2ccc(C#N)cc2)CC1`, the inhibition is -0.99%.

In the case of `COc1ccccc1C1CCN(C(=S)Nc2ccc(Br)cc2)CC1`, the inhibition is 23.2%.

`CCc1cc(C(=O)N(CC)CC(=O)Nc2c(F)cccc2F)sc1C`: the inhibition is -0.43%.

`COC(=O)CN1C(C)=Nc2ccc(Br)cc2C1c1ccccc1` (stereo unspecified): the inhibition is 0.08%.

In the case of `Cc1ccc(Cc2c(-c3ccccc3)nc3ccc(Cl)cn23)cc1`, the inhibition is -5.98%.

With `O=C(Cn1ncc2c3ccccc3n(Cc3ccccc3)c2c1=O)NCCCN1CCOCC1`, the inhibition was -2.32%.

Consider `COc1ccc(CCNC(=O)c2ccc(NC(=O)CC3SC(N4CCCCC4)=NC3=O)cc2)cc1OC` (stereo unspecified), for which the inhibition is 2.1%.

`COc1ccccc1C(=O)NC(=O)COC(=O)C1CC1`: the inhibition is 3.34%.

Turning to `COc1ccccc1NS(=O)(=O)N(C)C`, the inhibition is -1.14%.

Consider `CC1(C)OC(=O)C(=CNC(CO)C(=O)O)C(=O)O1` (stereo unspecified), for which the inhibition was -0.76%.

As for `Cc1nc2ccc(S(=O)(=O)N(C)CC(=O)NC(C)c3ccccc3)cc2s1` (stereo unspecified), the inhibition was 1.36%.

As to `N#CC(Cc1cc2ccccc2n1S(=O)(=O)c1ccccc1)OCc1ccccc1` (stereo unspecified), the inhibition is -8.05%.

As to `COc1ccc(C(=O)OCC(=O)Nc2cc(C)on2)cc1F`, the inhibition was 1.42%.

`O=C(Nc1cccc(Cl)c1)C1CCCN(c2cnccn2)C1` (stereo unspecified): the inhibition was -0.35%.

In the case of `O=C(Nc1c2c(nn1-c1cccc(Cl)c1)CS(=O)(=O)C2)c1cccs1`, the inhibition was -3.19%.

Turning to `COc1cccc(/C=C2\SC(=S)N(CCCC(=O)N3CCOCC3)C2=O)c1`, the inhibition was -4.26%.

Regarding `O=C(/C=C/c1ccc(Cl)cc1)NCCCn1ccnc1`, the inhibition was -2.05%.

Take `CCOCCn1[nH]c2ccccc2c1=O`: the inhibition was -1.38%.

Take `O=C(O)CCCCCCCCc1cn(CN2C(=O)c3ccccc3C2=O)nn1`: the inhibition is 1.19%.

Take `CCOc1ccc(C(O)Cn2c(=N)n(CCN3CCCCC3)c3ccccc32)cc1` (stereo unspecified): the inhibition is -2.39%.

For the compound `CCCN(CCC)S(=O)(=O)c1ccc(C(=O)N2CC3CCC(CC3)C2)cc1`, the inhibition is -8.08%.

Turning to `CCN1CCN(CC(=O)c2cc(OC)c(OC)c(OC)c2)CC1`, the inhibition is -1.97%.

With `CCOC(=O)N1CCC(O)(c2cc(C)c(C)cc2C)CC1`, the inhibition was -4.76%.

Consider `CCOc1ncccc1C(=O)NNC(=O)c1cccc(S(=O)(=O)Nc2ccccc2OC)c1`, for which the inhibition is 1.16%.

Consider `Cc1oc2cc3oc(=O)ccc3cc2c1C`, for which the inhibition is -1.48%.

Regarding `COCCCN1C(=O)C(CC(=O)NCc2cccs2)CC(C(=O)N2CCOCC2)=C1C` (stereo unspecified), the inhibition is -1.14%.

Turning to `Cc1ccc(Cl)c(NC(=O)CN(C)CC(=O)Nc2ccc(F)c(F)c2F)c1Cl`, the inhibition is 2.92%.

`CCOC(=O)C1CCN(C(=O)C2(NC(=O)Nc3cccc(F)c3)CCCCC2)CC1`: the inhibition is 1.05%.

Take `CN(c1ccc(OCC(=O)OCC(=O)Nc2cccc([N+](=O)[O-])c2)cc1)S(=O)(=O)c1ccc(F)cc1`: the inhibition was -2.67%.

Regarding `CCOC(=O)C1=C(C)OC(N)=C(C#N)C1c1cncc(-c2ccc(F)cc2)c1` (stereo unspecified), the inhibition is -3.22%.

Take `O=C(c1ccc(=O)[nH]c1)N(Cc1ccco1)C1(C(=O)NC2CCCCC2)CCCCC1`: the inhibition is -1.49%.

With `CCCCCCn1c(=O)n2n(c1=O)C[C@]1(OC(=O)NCc3ccc(OC)c(OC)c3)CN(S(=O)(=O)c3ccc(C)cc3)C[C@]1(O)C2`, the inhibition is 1.56%.

Regarding `Cn1c(-c2ccc(C(=O)c3ccccc3)s2)nc2ccccc21`, the inhibition was -0.73%.

On to `COCCNC(=O)CCCN1C(=O)c2ccccc2Sc2ncccc21`, for which the inhibition is 0.34%.

As to `CCC1C=C(c2ccccc2)C=CN=C1N(CC)CC` (stereo unspecified), the inhibition was -3.08%.

As to `CN1CCC(=NNC(=O)CN(c2cccc(Cl)c2)S(C)(=O)=O)CC1`, the inhibition was -3.34%.

On to `C=CCOc1nc2c(c(=O)n(C)c(=O)n2C)n1Cc1ccc(Cl)cc1Cl`, for which the inhibition is -0.75%.

`CCN(CC(=O)NCCCN1CCOCC1)S(=O)(=O)c1cc(Cl)ccc1Cl`: the inhibition was 3.54%.

On to `O=C1C(=O)N(CCN2CCOCC2)C(c2ccccn2)/C1=C(/O)c1ccc(Cl)cc1` (stereo unspecified), for which the inhibition is 1.82%.
